PubChem BioAssay (NCATS)
Records with an inconclusive call do not appear. Activity calls are given as the source filed them. Calls come from the whole dose curve; as a rule, active = well fitted curve in the direction sought with a large enough effect; inconclusive = small, poorly fitted or top-dose-only effect, or another doubt; inactive = no such curve, though single readings can be large; an effect the other way counts as inactive or inconclusive.

How the values were obtained:
[1] = target: ATP-dependent 6-phosphofructokinase (Trypanosoma brucei brucei) (UniProt O15648); experiment: qHTS Assay to Find Inhibitors of T. brucei phosphofructokinase: hit validation (AID 492961);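 note: luminescence reports ADP formed as PFK phosphorylates fructose-6-phosphate with ATP; % is set by controls: 0 for no effect and ±100 for the full control effect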
Sequence of ATP-dependent 6-phosphofructokinase (Trypanosoma brucei brucei) (O15648 whole entry, looked up): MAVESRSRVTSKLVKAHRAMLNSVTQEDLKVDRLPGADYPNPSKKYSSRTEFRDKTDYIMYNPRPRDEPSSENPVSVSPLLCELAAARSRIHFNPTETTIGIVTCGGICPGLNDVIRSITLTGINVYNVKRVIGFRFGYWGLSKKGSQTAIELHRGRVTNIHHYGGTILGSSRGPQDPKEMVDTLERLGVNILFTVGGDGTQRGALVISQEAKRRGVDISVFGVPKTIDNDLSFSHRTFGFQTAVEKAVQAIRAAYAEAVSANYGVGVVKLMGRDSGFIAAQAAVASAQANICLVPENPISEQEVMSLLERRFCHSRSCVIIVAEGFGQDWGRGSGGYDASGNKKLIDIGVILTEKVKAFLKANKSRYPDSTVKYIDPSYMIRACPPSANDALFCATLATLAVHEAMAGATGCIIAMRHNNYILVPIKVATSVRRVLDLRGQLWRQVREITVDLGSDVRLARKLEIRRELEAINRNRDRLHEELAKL
Procedure, shortened: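 In this biochemical qHTS validation, titrated compounds were tested against 1.25 nM PFK with 0.1 mM ATP and 0.5 mM F6P. Percent activity came from controls lacking or containing enzyme.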

[2] = qHTS profiling for inhibitors of Plasmodium falciparum proliferation (AID 504749); note: potency is the fitted concentration of half-maximal effect;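 for activity, negative = inhibition: 0% = DMSO vehicle and full inhibition = artemisinin control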; for all read-outs here: nearly all actives have a fitted effect of over 60% in size; conditions: P. falciparum in erythrocytes, SYBR Green DNA, 72 h; for activity, negative = inhibition: at 28.7 µM (top of the series)
Procedure, shortened: (§1)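 Infected RBCs, 0.3% parasitemia/2.5% Hct final; cpd 72 h, 37 C, 5% CO2; lysis buffer with saponin/triton/SYBR Green I, o/n RT dark; FI 485/535; norm. to artemisinin (0.29 uM) and DMSO.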

3D7 = experiment: as above; conditions: P. falciparum in erythrocytes, SYBR Green DNA, 72 h; series mostly up to 28.7 µM
Procedure, shortened: as §1

7G8 = experiment: as above; conditions: P. falciparum in erythrocytes, SYBR Green DNA, 72 h; series mostly up to 28.7 µM
Procedure, shortened: as §1

AS120 = experiment: as above; conditions: P. falciparum in erythrocytes, SYBR Green DNA, 72 h; series mostly up to 28.7 µM
Procedure, shortened: as §1

ATS189 = experiment: as above; conditions: P. falciparum in erythrocytes, SYBR Green DNA, 72 h; series mostly up to 28.7 µM
Procedure, shortened: as §1

CP185 = experiment: as above; conditions: P. falciparum in erythrocytes, SYBR Green DNA, 72 h; series mostly up to 28.7 µM
Procedure, shortened: as §1

CP191 = experiment: as above; conditions: P. falciparum in erythrocytes, SYBR Green DNA, 72 h; series mostly up to 28.7 µM
Procedure, shortened: as §1

CP192 = experiment: as above; conditions: P. falciparum in erythrocytes, SYBR Green DNA, 72 h; series mostly up to 28.7 µM
Procedure, shortened: as §1

CP194 = experiment: as above; conditions: P. falciparum in erythrocytes, SYBR Green DNA, 72 h; series mostly up to 28.7 µM
Procedure, shortened: as §1

CP201 = experiment: as above; conditions: P. falciparum in erythrocytes, SYBR Green DNA, 72 h; series mostly up to 28.7 µM
Procedure, shortened: as §1

CP203 = experiment: as above; conditions: P. falciparum in erythrocytes, SYBR Green DNA, 72 h; series mostly up to 28.7 µM
Procedure, shortened: as §1

CP237 = experiment: as above; conditions: P. falciparum in erythrocytes, SYBR Green DNA, 72 h; series mostly up to 28.7 µM
Procedure, shortened: as §1

CP238 = experiment: as above; conditions: P. falciparum in erythrocytes, SYBR Green DNA, 72 h; series mostly up to 28.7 µM
Procedure, shortened: as §1

CP247 = experiment: as above; conditions: P. falciparum in erythrocytes, SYBR Green DNA, 72 h; series mostly up to 28.7 µM
Procedure, shortened: as §1

CP286 = experiment: as above; conditions: P. falciparum in erythrocytes, SYBR Green DNA, 72 h; series mostly up to 28.7 µM
Procedure, shortened: as §1

CP291 = experiment: as above; conditions: P. falciparum in erythrocytes, SYBR Green DNA, 72 h; series mostly up to 28.7 µM
Procedure, shortened: as §1

DIV30 = experiment: as above; conditions: P. falciparum in erythrocytes, SYBR Green DNA, 72 h; series mostly up to 28.7 µM
Procedure, shortened: as §1

HB3 = experiment: as above; conditions: P. falciparum in erythrocytes, SYBR Green DNA, 72 h; series mostly up to 28.7 µM
Procedure, shortened: as §1

P94_40 = experiment: as above; conditions: P. falciparum in erythrocytes, SYBR Green DNA, 72 h; series mostly up to 28.7 µM
Procedure, shortened: as §1

CC(O)C(N)C(=O)O (stereo not given)
inactive: Potency [1] | activity, negative = inhibition ([2]; parasite line A) 4.5% | activity, negative = inhibition ([2]; parasite line B) 11.6% | Potency (3D7) | Potency (7G8) | Potency (AS120) | Potency (ATS189) | Potency (CP185) | Potency (CP191) | Potency (CP192) | Potency (CP194) | Potency (CP201) | Potency (CP203) | Potency (CP237) | Potency (CP238) | Potency (CP247) | Potency (CP286) | Potency (CP291) | Potency (DIV30) | Potency (HB3) | Potency (P94_40)

Cc1ccc(S(=O)(=O)NC(=O)NC(C)Cc2ccccc2)cc1 (stereo not given)
inactive: Potency [1] | activity, negative = inhibition ([2]; parasite line A) 7.07% | activity, negative = inhibition ([2]; parasite line B) 4.66% | Potency (3D7) | Potency (7G8) | Potency (AS120) | Potency (ATS189) | Potency (CP185) | Potency (CP191) | Potency (CP192) | Potency (CP194) | Potency (CP201) | Potency (CP203) | Potency (CP237) | Potency (CP238) | Potency (CP247) | Potency (CP286) | Potency (CP291) | Potency (DIV30) | Potency (HB3) | Potency (P94_40)

CO/N=C(/C(=O)N[C@@H]1C(=O)N2C(C(=O)O)=C(C[n+]3ccc(N)n3CCO)CS[C@H]12)c1csc(N)n1
inactive: Potency [1] | activity, negative = inhibition ([2]; parasite line A) 0.303% | activity, negative = inhibition ([2]; parasite line B) 9.51% | Potency (3D7) | Potency (7G8) | Potency (AS120) | Potency (ATS189) | Potency (CP185) | Potency (CP191) | Potency (CP192) | Potency (CP194) | Potency (CP201) | Potency (CP203) | Potency (CP237) | Potency (CP238) | Potency (CP247) | Potency (CP286) | Potency (CP291) | Potency (DIV30) | Potency (HB3) | Potency (P94_40)

CCCCC/C(C=O)=C/c1ccccc1
inactive: Potency [1] | activity, negative = inhibition ([2]; parasite line A) -0.781% | activity, negative = inhibition ([2]; parasite line B) -10.8% | Potency (3D7) | Potency (7G8) | Potency (AS120) | Potency (ATS189) | Potency (CP185) | Potency (CP191) | Potency (CP192) | Potency (CP194) | Potency (CP201) | Potency (CP203) | Potency (CP237) | Potency (CP238) | Potency (CP247) | Potency (CP286) | Potency (CP291) | Potency (DIV30) | Potency (HB3) | Potency (P94_40)

CO[C@H]1OC2O[C@@]3(C)CC[C@H]4[C@H](C)CC[C@@H]([C@H]1C)[C@@]24OO3 (stereo not given in full)
inactive: Potency [1]
active: Potency ([2]; parasite line A) 25.1 nM | Potency ([2]; parasite line B) 15.8 nM | Potency (3D7) 14.1 nM | Potency (7G8) 2.2 nM | Potency (AS120) 22.4 nM | Potency (ATS189) 14.1 nM | Potency (CP185) 31.6 nM | Potency (CP191) 11.2 nM | Potency (CP192) 37.9 nM | Potency (CP194) 60.1 nM | Potency (CP201) 75.7 nM | Potency (CP203) 30.1 nM | Potency (CP237) 15.8 nM | Potency (CP238) 22.4 nM | Potency (CP247) 25.1 nM | Potency (CP286) 17.8 nM | Potency (CP291) 26.9 nM | Potency (DIV30) 15.1 nM | Potency (HB3) 7.9 nM | Potency (P94_40) 11.2 nM

CNC1C(O)C(OC2C(N)CC(N)C(OC3OC(CN)=CCC3N)C2O)OCC1(C)O (stereo not given)
inactive: Potency [1] | activity, negative = inhibition ([2]; parasite line A) 16.7% | activity, negative = inhibition ([2]; parasite line B) -10.7% | Potency (3D7) | Potency (7G8) | Potency (AS120) | Potency (ATS189) | Potency (CP185) | Potency (CP191) | Potency (CP192) | Potency (CP194) | Potency (CP201) | Potency (CP203) | Potency (CP237) | Potency (CP238) | Potency (CP247) | Potency (CP286) | Potency (CP291) | Potency (DIV30) | Potency (HB3) | Potency (P94_40)

O=C1CC[C@H](C(=O)N[C@@H]2C[C@H]2c2ccccc2)N1
inactive: Potency [1] | activity, negative = inhibition ([2]; parasite line A) 10.5% | activity, negative = inhibition ([2]; parasite line B) 18.1% | Potency (3D7) | Potency (7G8) | Potency (AS120) | Potency (ATS189) | Potency (CP185) | Potency (CP191) | Potency (CP192) | Potency (CP194) | Potency (CP201) | Potency (CP203) | Potency (CP237) | Potency (CP238) | Potency (CP247) | Potency (CP286) | Potency (CP291) | Potency (DIV30) | Potency (HB3) | Potency (P94_40)

CCCC[C@H](O)c1ccccc1
inactive: Potency [1] | activity, negative = inhibition ([2]; parasite line A) -2.26% | activity, negative = inhibition ([2]; parasite line B) -1.87% | Potency (3D7) | Potency (7G8) | Potency (AS120) | Potency (ATS189) | Potency (CP185) | Potency (CP191) | Potency (CP192) | Potency (CP194) | Potency (CP201) | Potency (CP203) | Potency (CP237) | Potency (CP238) | Potency (CP247) | Potency (CP286) | Potency (CP291) | Potency (DIV30) | Potency (HB3) | Potency (P94_40)

C[C@@H]1C(SC2Cn3cnc[n+]3C2)=C(C(=O)[O-])N2C(=O)[C@H]([C@@H](C)O)[C@@H]12 (stereo not given in full)
inactive: Potency [1] | activity, negative = inhibition ([2]; parasite line A) 6.33% | activity, negative = inhibition ([2]; parasite line B) 11.1% | Potency (3D7) | Potency (7G8) | Potency (AS120) | Potency (ATS189) | Potency (CP185) | Potency (CP191) | Potency (CP192) | Potency (CP194) | Potency (CP201) | Potency (CP203) | Potency (CP237) | Potency (CP238) | Potency (CP247) | Potency (CP286) | Potency (CP291) | Potency (DIV30) | Potency (HB3) | Potency (P94_40)

CC(c1ncncc1F)[C@](O)(Cn1cncn1)c1ccc(F)cc1F (stereo not given in full)
inactive: Potency [1] | activity, negative = inhibition ([2]; parasite line A) 7.39% | activity, negative = inhibition ([2]; parasite line B) -17.3% | Potency (3D7) | Potency (7G8) | Potency (AS120) | Potency (ATS189) | Potency (CP185) | Potency (CP191) | Potency (CP192) | Potency (CP194) | Potency (CP201) | Potency (CP203) | Potency (CP237) | Potency (CP238) | Potency (CP247) | Potency (CP286) | Potency (CP291) | Potency (DIV30) | Potency (HB3) | Potency (P94_40)
